# In PubChem BioAssay AID1159580 (chemical genetic matrix, 2015):
# Out of some 5,500 compounds screened, about 2,000 (36%) were called active. About 18% were inconclusive and are not listed. Some of the results follow. Values without a mark were called inactive. Cut-off read from the data, not from the text of the source: active = normalized growth mostly below about 0.91 (no sharp cut-off); inconclusive = no clear call, values can overlap the other calls; inactive = mostly above about 0.92.
# Assay: chemical genetic growth profiling, strain panel (AID 1159580);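 note: tested at 20 µM; growth read once vehicle control cultures reached saturation at 30 °C; 1 = growth at the plate median or of vehicle wells; lower values mean less growth of the strain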
# Conditions: S. cerevisiae deletion strains, growth OD
structure (smiles),measurement,setting,value
COc1cc2occ(-c3ccccc3)c(=O)c2c(OC)c1C,normalized growth,"locus YAL013W, strain DEP1, stronger effect = lower value",0.947
same,normalized growth,"locus YAL021C, strain ccr4, stronger effect = lower value",0.996
same,normalized growth,"locus YAL026C, strain drs2, stronger effect = lower value",0.96
same,normalized growth,"locus YAL030W, strain snc1, stronger effect = lower value",0.967
same,normalized growth,"locus YBL061C, strain skt5, stronger effect = lower value",0.985
same,normalized growth,"locus YBR009C, strain hhf1, stronger effect = lower value",0.978
same,normalized growth,"locus YBR021W, strain FUR4, stronger effect = lower value",0.923
same,normalized growth,"locus YBR023C, strain chs3, stronger effect = lower value",0.966
same,normalized growth,"locus YBR171W, strain sec66, stronger effect = lower value",0.965
same,normalized growth,"locus YBR229C, strain ROT2, stronger effect = lower value",0.959
same,normalized growth,"locus YBR231C, strain swc5, stronger effect = lower value",0.966
same,normalized growth,"locus YBR279W, strain paf1, stronger effect = lower value",0.992
same,normalized growth,"locus YCL011C, strain gbp2, stronger effect = lower value",0.973
same,normalized growth,"locus YCL016C, strain dcc1, stronger effect = lower value",0.968
same,normalized growth,"locus YCL029C, strain bik1, stronger effect = lower value",0.933
same,normalized growth,"locus YCL061C, strain MRC1, stronger effect = lower value",0.973
same,normalized growth,"locus YCL069W, strain vba3, stronger effect = lower value",0.975
same,normalized growth,"locus YCR088W, strain abp1, stronger effect = lower value",0.972
same,normalized growth,"locus YDL005C, strain med2, stronger effect = lower value",1.02
same,normalized growth,"locus YDL035C, strain GPR1, stronger effect = lower value",0.915
same,normalized growth,"locus YDL040C, strain nat1, stronger effect = lower value",0.973
same,normalized growth,"locus YDL074C, strain BRE1, stronger effect = lower value",0.817
same,normalized growth,"locus YDL101C, strain DUN1, stronger effect = lower value",0.953
same,normalized growth,"locus YDL134C, strain PPH21, stronger effect = lower value",0.963
same,normalized growth,"locus YDL185W, strain tfp1, stronger effect = lower value",0.945
same,normalized growth,"locus YDL192W, strain arf1, stronger effect = lower value",0.903 (active)
same,normalized growth,"locus YDR001C, strain nth1, stronger effect = lower value",0.967
same,normalized growth,"locus YDR069C, strain doa4, stronger effect = lower value",0.995
same,normalized growth,"locus YDR101C, strain arx1, stronger effect = lower value",0.934
same,normalized growth,"locus YDR137W, strain rgp1, stronger effect = lower value",0.765 (active)
same,normalized growth,"locus YDR150W, strain NUM1, stronger effect = lower value",0.963
same,normalized growth,"locus YDR159W, strain sac3, stronger effect = lower value",0.98
same,normalized growth,"locus YDR162C, strain NBP2, stronger effect = lower value",0.875
same,normalized growth,"locus YDR195W, strain ref2",1.1
same,normalized growth,"locus YDR297W, strain sur2, stronger effect = lower value",0.974
same,normalized growth,"locus YDR318W, strain mcm21, stronger effect = lower value",0.891 (active)
same,normalized growth,"locus YDR334W, strain swr1, stronger effect = lower value",0.968
same,normalized growth,"locus YDR335W, strain msn5, stronger effect = lower value",0.991
same,normalized growth,"locus YDR388W, stronger effect = lower value",0.935
same,normalized growth,"locus YDR392W, strain spt3, stronger effect = lower value",0.707 (active)
same,normalized growth,"locus YDR502C, strain sam2, stronger effect = lower value",0.919 (active)
same,normalized growth,"locus YEL003W, strain gim4, stronger effect = lower value",0.978
same,normalized growth,"locus YEL037C, strain rad23, stronger effect = lower value",0.977
same,normalized growth,"locus YEL061C, strain CIN8 (second series), stronger effect = lower value",0.978
same,normalized growth,"locus YEL061C, strain CIN8, stronger effect = lower value",0.968
same,normalized growth,"locus YER015W, strain faa2, stronger effect = lower value",0.981
same,normalized growth,"locus YER016W, strain bim1, stronger effect = lower value",0.97
same,normalized growth,"locus YER110C, stronger effect = lower value",0.938
same,normalized growth,"locus YER111C, strain swi4, stronger effect = lower value",1
same,normalized growth,"locus YER155C, strain BEM2 (second series), stronger effect = lower value",0.886
same,normalized growth,"locus YER155C, strain BEM2, stronger effect = lower value",0.961
same,normalized growth,"locus YER167W, strain BCK2, stronger effect = lower value",0.881 (active)
same,normalized growth,"locus YFR010W, strain ubp6, stronger effect = lower value",0.991
same,normalized growth,"locus YGL078C, strain dbp3, stronger effect = lower value",0.975
same,normalized growth,"locus YGL086W, strain mad1, stronger effect = lower value",0.901 (active)
same,normalized growth,"locus YGL167C, strain pmr1, stronger effect = lower value",0.965
same,normalized growth,"locus YGL173C, strain kem1, stronger effect = lower value",0.983
same,normalized growth,"locus YGL227W, strain vid30, stronger effect = lower value",0.989
same,normalized growth,"locus YGL240W, strain doc1, stronger effect = lower value",0.944
same,normalized growth,"locus YGL248W, strain PDE1, stronger effect = lower value",0.961
same,normalized growth,"locus YGL253W, strain hxk2, stronger effect = lower value",0.971
same,normalized growth,"locus YGR078C, strain PAC10, stronger effect = lower value",0.932
same,normalized growth,"locus YGR135W, strain pre9, stronger effect = lower value",0.918
same,normalized growth,"locus YGR229C, strain SMI1, stronger effect = lower value",0.813
same,normalized growth,"locus YGR252W, strain gcn5, stronger effect = lower value",0.707 (active)
same,normalized growth,"locus YHR013C, strain ard1, stronger effect = lower value",0.976
same,normalized growth,"locus YHR027C, strain rpn1, stronger effect = lower value",0.989
same,normalized growth,"locus YHR030C, strain SLT2, stronger effect = lower value",0.948
same,normalized growth,"locus YHR079C, strain IRE1 (second series), stronger effect = lower value",0.911 (active)
same,normalized growth,"locus YHR094C, strain hxt1, stronger effect = lower value",0.956
same,normalized growth,"locus YHR129C, strain ARP1, stronger effect = lower value",0.949
same,normalized growth,"locus YHR142W, strain chs7, stronger effect = lower value",0.917
same,normalized growth,"locus YHR200W, strain rpn10, stronger effect = lower value",0.905 (active)
same,normalized growth,"locus YIL066C, strain RNR3, stronger effect = lower value",0.874
same,normalized growth,"locus YIL073C, strain SPO22, stronger effect = lower value",0.818
same,normalized growth,"locus YIL125W, strain kgd1, stronger effect = lower value",0.955
same,normalized growth,"locus YIR030C, strain dcg1, stronger effect = lower value",0.937
same,normalized growth,"locus YJL092W, strain hpr5, stronger effect = lower value",0.977
same,normalized growth,"locus YJL095W, strain BCK1 (second series), stronger effect = lower value",0.975
same,normalized growth,"locus YJL095W, strain BCK1, stronger effect = lower value",0.847
same,normalized growth,"locus YJL115W, strain asf1, stronger effect = lower value",0.998
same,normalized growth,"locus YJL129C, strain trk1, stronger effect = lower value",0.891
same,normalized growth,"locus YJL134W, strain LCB3, stronger effect = lower value",0.965
same,normalized growth,"locus YJL154C, strain vps35, stronger effect = lower value",0.99
same,normalized growth,"locus YJL164C, strain tpk1, stronger effect = lower value",0.937
same,normalized growth,"locus YJL166W, strain qcr8, stronger effect = lower value",0.975
same,normalized growth,"locus YJL168C, strain set2, stronger effect = lower value",0.946
same,normalized growth,"locus YJL187C, strain SWE1 (second series), stronger effect = lower value",0.934
same,normalized growth,"locus YJL187C, strain SWE1, stronger effect = lower value",0.976
